# Reference: PubChem BioAssay AID1159580 (chemical genetic matrix, 2015)
# Screen size: about 5,500 compounds; about 2,000 (36%) were called active. Inconclusive results (about 18%) are left out. The list shows a part of the results. Values without a mark were called inactive. Cut-off read from the data, not from the text of the source: active = normalized growth mostly below about 0.91 (no sharp cut-off); inconclusive = no clear call, values can overlap the other calls; inactive = mostly above about 0.92.
# Assay: chemical genetic growth profiling, strain panel (AID 1159580);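 note: tested at 20 µM; growth read once vehicle control cultures reached saturation at 30 °C; 1 = growth at the plate median or of vehicle wells; lower values mean less growth of the strain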
# Details: growth OD
# [1] = S. cerevisiae deletion strains, locus YDL101C, strain DUN1, stronger effect = lower value
# [2] = S. cerevisiae deletion strains, locus YHR030C, strain SLT2, stronger effect = lower value
# [3] = S. cerevisiae deletion strains, locus YMR307W, strain GAS1, stronger effect = lower value
# [4] = S. cerevisiae deletion strains, locus YNL322C, strain KRE1, stronger effect = lower value
# [5] = S. cerevisiae deletion strains, locus YPL055C, strain LGE1, stronger effect = lower value
# [6] = S. cerevisiae deletion strains, locus YPL241C, strain CIN2, stronger effect = lower value
# [7] = S. cerevisiae deletion strains, locus YHR079C, strain IRE1, stronger effect = lower value
# [8] = S. cerevisiae deletion strains, locus YJL095W, strain BCK1, stronger effect = lower value
# [9] = S. cerevisiae deletion strains, locus YJR066W, strain TOR1, stronger effect = lower value
# [10] = S. cerevisiae deletion strains, locus YLR113W, strain HOG1, stronger effect = lower value
# [11] = S. cerevisiae deletion strains, locus YNL183C, strain NPR1, stronger effect = lower value
# [12] = S. cerevisiae deletion strains, locus YOR231W, strain MKK1, stronger effect = lower value
# [13] = S. cerevisiae deletion strains, locus YPL256C, strain CLN2, stronger effect = lower value
smiles,measurement,setting,value
Cn1c(=S)[nH]c2cc(C(F)(F)F)ccc21,normalized growth,"S. cerevisiae deletion strains, locus YAL013W, strain DEP1, stronger effect = lower value",0.977
same,normalized growth,"S. cerevisiae deletion strains, locus YBR229C, strain ROT2, stronger effect = lower value",0.987
same,normalized growth,[1],0.968
same,normalized growth,"S. cerevisiae deletion strains, locus YDL134C, strain PPH21, stronger effect = lower value",0.979
same,normalized growth,"S. cerevisiae deletion strains, locus YDR150W, strain NUM1, stronger effect = lower value",0.959
same,normalized growth,"S. cerevisiae deletion strains, locus YEL061C, strain CIN8, stronger effect = lower value",0.888 (active)
same,normalized growth,"S. cerevisiae deletion strains, locus YGR078C, strain PAC10, stronger effect = lower value",0.975
same,normalized growth,[2],0.767
same,normalized growth,"S. cerevisiae deletion strains, locus YHR087W, strain rtc3, stronger effect = lower value",1
same,normalized growth,"S. cerevisiae deletion strains, locus YJL187C, strain SWE1, stronger effect = lower value",0.98
same,normalized growth,"S. cerevisiae deletion strains, locus YJR043C, strain POL32, stronger effect = lower value",0.978
same,normalized growth,"S. cerevisiae deletion strains, locus YJR075W, strain HOC1, stronger effect = lower value",1.02
same,normalized growth,"S. cerevisiae deletion strains, locus YLR039C, strain RIC1, stronger effect = lower value",0.538 (active)
same,normalized growth,"S. cerevisiae deletion strains, locus YLR058C, strain SHM2 (second series), stronger effect = lower value",0.974
same,normalized growth,"S. cerevisiae deletion strains, locus YLR085C, strain ARP6, stronger effect = lower value",0.378 (active)
same,normalized growth,"S. cerevisiae deletion strains, locus YLR262C, strain YPT6, stronger effect = lower value",0.733 (active)
same,normalized growth,"S. cerevisiae deletion strains, locus YML094W, strain GIM5, stronger effect = lower value",0.911
same,normalized growth,"S. cerevisiae deletion strains, locus YMR219W, strain ESC1, stronger effect = lower value",0.987
same,normalized growth,"S. cerevisiae deletion strains, locus YMR263W, strain SAP30, stronger effect = lower value",0.966
same,normalized growth,[3],0.718
same,normalized growth,"S. cerevisiae deletion strains, locus YNL153C, strain GIM3, stronger effect = lower value",0.997
same,normalized growth,"S. cerevisiae deletion strains, locus YNL298W, strain CLA4 (second series), stronger effect = lower value",0.803 (active)
same,normalized growth,[4],0.998
same,normalized growth,"S. cerevisiae deletion strains, locus YNR030W, strain Alg12, stronger effect = lower value",0.946
same,normalized growth,[5],0.866
same,normalized growth,[6],0.925
same,normalized growth,"S. cerevisiae deletion strains, locus YPR135W, strain CTF4, stronger effect = lower value",0.617 (active)
same,normalized growth,"S. cerevisiae strains, strain wild type, stronger effect = lower value",0.969
Cc1ncc([N+](=O)[O-])n1CC(O)CCl (stereo not drawn),normalized growth,[7],0.977
same,normalized growth,[8],0.965
same,normalized growth,[9],0.956
same,normalized growth,[10],0.978
same,normalized growth,[11],0.922
same,normalized growth,[12],0.97
same,normalized growth,[13],0.933
COc1ccc(-c2csc(-c3cccnc3)n2)cc1,normalized growth,"S. cerevisiae deletion strains, locus YAR019C, strain CDC15, stronger effect = lower value",0.96
same,normalized growth,"S. cerevisiae deletion strains, locus YBL105C, strain PKC1, stronger effect = lower value",0.966
same,normalized growth,"S. cerevisiae deletion strains, locus YBR135W, strain CKS1, stronger effect = lower value",0.957
same,normalized growth,"S. cerevisiae deletion strains, locus YBR136W, strain MEC1, stronger effect = lower value",0.958
same,normalized growth,"S. cerevisiae deletion strains, locus YBR160W, strain CDC28, stronger effect = lower value",0.963
same,normalized growth,"S. cerevisiae deletion strains, locus YDL017W, strain CDC7, stronger effect = lower value",0.961
same,normalized growth,"S. cerevisiae deletion strains, locus YDL028C, strain MPS1, stronger effect = lower value",0.965
same,normalized growth,[1],0.951
same,normalized growth,"S. cerevisiae deletion strains, locus YDL108W, strain KIN28, stronger effect = lower value",0.958
same,normalized growth,"S. cerevisiae deletion strains, locus YDL132W, strain cdc53, stronger effect = lower value",0.961
same,normalized growth,"S. cerevisiae deletion strains, locus YDL214C, strain PRR2, stronger effect = lower value",0.909
same,normalized growth,"S. cerevisiae deletion strains, locus YDR052C, strain DBF4, stronger effect = lower value",0.973
same,normalized growth,"S. cerevisiae deletion strains, locus YDR054C, strain cdc34, stronger effect = lower value",0.945
same,normalized growth,"S. cerevisiae deletion strains, locus YDR226W, strain ADK1, stronger effect = lower value",0.946
same,normalized growth,"S. cerevisiae deletion strains, locus YDR477W, strain SNF1, stronger effect = lower value",0.894
same,normalized growth,"S. cerevisiae deletion strains, locus YER123W, strain YCK3, stronger effect = lower value",0.847
same,normalized growth,"S. cerevisiae deletion strains, locus YER133W, strain GLC7, stronger effect = lower value",0.888
same,normalized growth,"S. cerevisiae deletion strains, locus YFL009W, strain cdc4, stronger effect = lower value",0.954
same,normalized growth,"S. cerevisiae deletion strains, locus YFL029C, strain CAK1, stronger effect = lower value",0.949
same,normalized growth,"S. cerevisiae deletion strains, locus YFR003C, strain YPI1, stronger effect = lower value",0.947
same,normalized growth,"S. cerevisiae deletion strains, locus YFR019W, strain FAB1, stronger effect = lower value",0.86
same,normalized growth,"S. cerevisiae deletion strains, locus YFR028C, strain CDC14, stronger effect = lower value",0.949
same,normalized growth,"S. cerevisiae deletion strains, locus YGR040W, strain KSS1, stronger effect = lower value",0.858
same,normalized growth,"S. cerevisiae deletion strains, locus YGR052W, strain FMP48, stronger effect = lower value",0.993
same,normalized growth,"S. cerevisiae deletion strains, locus YGR092W, strain DBF2, stronger effect = lower value",0.828
same,normalized growth,[2],0.849 (active)
same,normalized growth,[7],0.889
same,normalized growth,"S. cerevisiae deletion strains, locus YHR082C, strain KSP1, stronger effect = lower value",0.954
same,normalized growth,"S. cerevisiae deletion strains, locus YHR205W, strain SCH9, stronger effect = lower value",0.955
same,normalized growth,"S. cerevisiae deletion strains, locus YIL147C, strain SLN1, stronger effect = lower value",0.961
same,normalized growth,[8],0.884
same,normalized growth,"S. cerevisiae deletion strains, locus YJL128C, strain PBS2, stronger effect = lower value",0.966
same,normalized growth,"S. cerevisiae deletion strains, locus YJL157C, strain FAR1, stronger effect = lower value",0.914
same,normalized growth,"S. cerevisiae deletion strains, locus YJR016C, strain ILV3, stronger effect = lower value",0.955
same,normalized growth,"S. cerevisiae deletion strains, locus YJR066W, strain TOR1 (second series), stronger effect = lower value",0.857
same,normalized growth,[9],0.891
same,normalized growth,"S. cerevisiae deletion strains, locus YKL048C, strain ELM1, stronger effect = lower value",0.958
same,normalized growth,"S. cerevisiae deletion strains, locus YKL067W, strain YNK1, stronger effect = lower value",0.912
same,normalized growth,"S. cerevisiae deletion strains, locus YKL101W, strain HSL1, stronger effect = lower value",0.928
same,normalized growth,"S. cerevisiae deletion strains, locus YKL193C, strain SDS22, stronger effect = lower value",0.948
same,normalized growth,"S. cerevisiae deletion strains, locus YKL203C, strain TOR2, stronger effect = lower value",0.904
same,normalized growth,[10],1.01
same,normalized growth,"S. cerevisiae deletion strains, locus YLR133W, strain CKI1, stronger effect = lower value",0.915
same,normalized growth,"S. cerevisiae deletion strains, locus YLR403W, strain SFP1, stronger effect = lower value",0.877
same,normalized growth,"S. cerevisiae deletion strains, locus YML070W, strain DAK1, stronger effect = lower value",0.912
same,normalized growth,"S. cerevisiae deletion strains, locus YMR001C, strain CDC5, stronger effect = lower value",0.959
same,normalized growth,"S. cerevisiae deletion strains, locus YMR205C, strain PFK2 (second series), stronger effect = lower value",0.907
same,normalized growth,"S. cerevisiae deletion strains, locus YMR277W, strain FCP1, stronger effect = lower value",0.95
same,normalized growth,"S. cerevisiae deletion strains, locus YNL006W, strain LST8, stronger effect = lower value",0.968
same,normalized growth,"S. cerevisiae deletion strains, locus YNL020C, strain ARK1, stronger effect = lower value",0.903
same,normalized growth,"S. cerevisiae deletion strains, locus YNL161W, strain CBK1, stronger effect = lower value",0.963
same,normalized growth,[11],0.882
same,normalized growth,"S. cerevisiae deletion strains, locus YNL207W, strain RIO2, stronger effect = lower value",0.949
same,normalized growth,"S. cerevisiae deletion strains, locus YNL222W, strain SSU72, stronger effect = lower value",0.953
same,normalized growth,"S. cerevisiae deletion strains, locus YNL307C, strain MCK1 (second series), stronger effect = lower value",0.888
same,normalized growth,"S. cerevisiae deletion strains, locus YOL078W, strain AVO1, stronger effect = lower value",0.948
same,normalized growth,"S. cerevisiae deletion strains, locus YOL136C, strain PFK27, stronger effect = lower value",0.915
same,normalized growth,"S. cerevisiae deletion strains, locus YOR061W, strain CKA2, stronger effect = lower value",0.929
same,normalized growth,"S. cerevisiae deletion strains, locus YOR119C, strain RIO1, stronger effect = lower value",0.948
same,normalized growth,[12],0.906
same,normalized growth,"S. cerevisiae deletion strains, locus YOR329C, strain SCD5, stronger effect = lower value",0.957
same,normalized growth,"S. cerevisiae deletion strains, locus YPL031C, strain PHO85, stronger effect = lower value",0.876
same,normalized growth,"S. cerevisiae deletion strains, locus YPL153C, strain RAD53, stronger effect = lower value",0.883
same,normalized growth,"S. cerevisiae deletion strains, locus YPL204W, strain HRR25, stronger effect = lower value",0.852
same,normalized growth,"S. cerevisiae deletion strains, locus YPL209C, strain IPL1, stronger effect = lower value",0.963
same,normalized growth,[13],0.901
same,normalized growth,"S. cerevisiae deletion strains, locus YPR025C, strain CCL1, stronger effect = lower value",0.958
same,normalized growth,"S. cerevisiae deletion strains, locus YPR106W, strain ISR1, stronger effect = lower value",0.958
same,normalized growth,"S. cerevisiae deletion strains, locus YPR111W, strain DBF20, stronger effect = lower value",0.956
same,normalized growth,"S. cerevisiae deletion strains, strain NNK1, stronger effect = lower value",0.957
same,normalized growth,"S. cerevisiae deletion strains, strain TSCII, stronger effect = lower value",0.952
CN(C)C/C=C(/c1ccc(Br)cc1)c1cccnc1,normalized growth,"S. cerevisiae deletion strains, locus YAL040C, strain CLN3, stronger effect = lower value",0.964
same,normalized growth,"S. cerevisiae deletion strains, locus YCL061C, strain MRC1 (second series), stronger effect = lower value",0.999
same,normalized growth,"S. cerevisiae deletion strains, locus YDR363W, strain ESC2, stronger effect = lower value",0.984
same,normalized growth,"S. cerevisiae deletion strains, locus YER002W, strain NOP16, stronger effect = lower value",0.992
same,normalized growth,[3],1.02
same,normalized growth,"S. cerevisiae deletion strains, locus YNL175C, strain NOP13, stronger effect = lower value",0.975
same,normalized growth,"S. cerevisiae deletion strains, locus YNL197C, strain WHI3, stronger effect = lower value",1
same,normalized growth,"S. cerevisiae deletion strains, locus YNL224C, strain SQS1, stronger effect = lower value",1
same,normalized growth,[4],0.926
same,normalized growth,"S. cerevisiae deletion strains, locus YOR083W, strain WHI5 (second series), stronger effect = lower value",0.994
same,normalized growth,[5],0.997
same,normalized growth,[6],0.998
